Unmarked numbers belong to inactive results. Results filed as inconclusive are left out. Entries that show only a call come without a potency. The source made the active and inactive calls. Unless noted, the call rests on the fitted dose curve; in most records, active means well fitted curve in the direction sought with a large enough effect; inconclusive means small, poorly fitted or top-dose-only effect, or another doubt; inactive means no such curve, though single readings can be large; an effect the other way counts as inactive or inconclusive.
Key:
[1] = qHTS for differential inhibitors of proliferation of Plasmodium falciparum line GB4 (AID 1816); details: Potency: Plasmodium falciparum GB4 proliferation inhibition;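 further: parasite growth measured after 72 h incubation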; further: potency means the concentration at half of the fitted maximal effect
[2] = qHTS for differential inhibitors of proliferation of Plasmodium falciparum line D10 (AID 1877);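 further: parasites grown with compound for 72 h before DNA staining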; further: potency means the concentration at half of the fitted maximal effect
[3] = Validation screen for small molecules that induce DNA re-replication in SW480 colon adenocarcinoma cells (AID 504364)
Method in brief: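 SW480 cells seeded at 250 per well were exposed to compound or DMSO for 48 hr at 37 C, 5% CO2, then stained with Hoechst for 40 min. DNA content per nucleus was imaged (405 nm ex, 500-530 nm em).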

[4] = target: Cytochrome P450 1A2 (Homo sapiens) (UniProt P05177); test: p450-cyp1a2 (AID 410; calls by dose curve; further: potency means the concentration at half of the fitted maximal effect)
Method in brief: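 Human CYP1A2 (20nM) demethylated Luciferin-ME at its Km (100uM) in 100mM KPO4. After 10 min compound preincubation, NADPH regeneration ran the reaction 60 min at room temperature. Luciferin was read by luminescence, normalized to 57 uM furafylline.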

[5] = Stat Signaling Pathway (AID 446; active means well fitted curve in either direction with a large enough effect, not every such curve was filed as active;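 further: ME-180 cervical cancer cells given 40 pM IL-6 alongside compound; SIE-controlled beta-lactamase reporter measured as 460/530 nm FRET emission ratio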); details: ME-180 (cervical carcinoma) SIE beta-lactamase reporter, IL-6 stimulated, 5 h; at 7.69 µM (top of the series) unless noted
Method in brief: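 IL-6/STAT signaling read in ME-180 cells via an SIE beta-lactamase reporter. Stimulus was 40 pM IL-6 (its AC50) for 5 hrs, so both activation and inhibition register.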

[6] = target: Glucocorticoid receptor (Homo sapiens) (UniProt P04150); test: GR-EFC Redistribution (AID 451; calls by dose curve; further: potency means the concentration at half of the fitted maximal effect); details: CHO-K1 GR-EFC translocation, beta-gal luminescence, 2 h
Method in brief: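 CHO-K1 cells expressing nuclear EA and GR-ED fragments of b-gal; compounds titrated up to 46 uM final, 2 h at 37 C. GR nuclear translocation read as complemented b-gal luminescence after 1 h RT detection.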

[7] = target: Guanine nucleotide-binding protein G(i) subunit alpha-1 (Homo sapiens) (UniProt P63096); test: qHTS Assay for Inhibitors of RGS12 GoLoco Motif Activity (Green Fluorophore) (AID 879);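 further: negative values mean loss of peptide binding seen as reduced polarization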
Method in brief: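 Fluorescence polarization assay: 50 nM Gαi1 with 10 nM FITC-labeled RGS12 GoLoco peptide in 10 mM Tris pH 7.5, 150 mM NaCl, 0.1 mM GDP, 0.05% NP40, 10 min at room temperature with compound.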

[8] = target: Pyruvate kinase (Leishmania mexicana) (UniProt Q27686); test: qHTS Validation Assay for Inhibitors of Leishmania Mexicana Pyruvate Kinase (AID 945)
Method in brief: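 Eight-point qHTS titrations; enzyme 0.2 nM LmPYK (E451W mutant); substrates 0.5 mM PEP, 0.1 mM ADP; 7 mM MgCl2; 1 h room temperature; PKLight luminescence normalized to neutral control.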

[9] = target: Pyruvate kinase PKM (Homo sapiens) (UniProt P14618); test: qHTS Assay for Activators of Human Muscle Pyruvate Kinase (AID 954; active means well fitted curve in the direction sought with a large enough effect, not every such curve was filed as active)
Method in brief: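 Enzyme was run at intermediate activity so both inhibitors and activators could be detected. ATP formed from ADP and PEP by 0.1 nM human PKM2 during a 1 h room-temperature incubation was quantified by coupled luciferase luminescence.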

[10] = target: Alpha-galactosidase A (Homo sapiens) (UniProt P06280); test: Counterscreen for Glucocerebrosidase Inhibitors: qHTS Assay for Human alpha-Galactosidase at pH 4.5 (AID 992)
Method in brief: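 Read-out is 4-methylumbelliferone fluorescence (365 nm excitation, 440 nm emission) after a pH 10 NaOH/glycine stop. Reactions held 2 nM enzyme and 80 uM substrate at pH 4.5 for 20 min at room temperature.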

[11] = qHTS for differential inhibitors of proliferation of Plasmodium falciparum line 7G8 (AID 1815);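 further: parasite growth measured after three days of incubation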; further: potency means the concentration at half of the fitted maximal effect
[12] = qHTS for differential inhibitors of proliferation of Plasmodium falciparum line W2 (AID 1883); details: Potency: Plasmodium falciparum W2 proliferation inhibition;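 further: parasites grown with compound for 72 h before lysis and staining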; further: potency means the concentration at half of the fitted maximal effect
[13] = qHTS for differential inhibitors of proliferation of Plasmodium falciparum line HB3 (AID 1886); details: Potency: Plasmodium falciparum HB3 proliferation inhibition;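 further: parasites grown with compound for 72 h before SYBR Green readout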; further: potency means the concentration at half of the fitted maximal effect
[14] = target: RecQ-like DNA helicase BLM (Homo sapiens) (UniProt P54132); test: qHTS Validation Assay for Inhibitors of Bloom's syndrome helicase (BLM) (AID 2364)
Method in brief: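 50 nM BLM preincubated 15 min at room temperature with compound in pH 8.0 Tris buffer containing 2.5 ug/ml poly(dI-dC); started with 200 nM TAMRA/BHQ-2 forked duplex and 2 mM ATP (final). Unwinding read as TAMRA fluorescence increase, two reads 2 h apart.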

[15] = qHTS profiling for inhibitors of Plasmodium falciparum proliferation (AID 504749); further: potency means the concentration at half of the fitted maximal effect; on all read-outs here: nearly all actives have a fitted effect of over 60% in size; details: P. falciparum in erythrocytes, SYBR Green DNA, 72 h; for activity, negative = inhibition: at 28.7 µM (top of the series)
Method in brief: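 Readout was DNA-dye fluorescence from lysed cultures, ex 485/em 535 nm. Parasitized red cells had grown 72 h with compound; data scaled between 0.29 uM artemisinin and DMSO wells and corrected using vehicle-only plates.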

Sequence of Alpha-galactosidase A (Homo sapiens) (P06280 whole entry, looked up): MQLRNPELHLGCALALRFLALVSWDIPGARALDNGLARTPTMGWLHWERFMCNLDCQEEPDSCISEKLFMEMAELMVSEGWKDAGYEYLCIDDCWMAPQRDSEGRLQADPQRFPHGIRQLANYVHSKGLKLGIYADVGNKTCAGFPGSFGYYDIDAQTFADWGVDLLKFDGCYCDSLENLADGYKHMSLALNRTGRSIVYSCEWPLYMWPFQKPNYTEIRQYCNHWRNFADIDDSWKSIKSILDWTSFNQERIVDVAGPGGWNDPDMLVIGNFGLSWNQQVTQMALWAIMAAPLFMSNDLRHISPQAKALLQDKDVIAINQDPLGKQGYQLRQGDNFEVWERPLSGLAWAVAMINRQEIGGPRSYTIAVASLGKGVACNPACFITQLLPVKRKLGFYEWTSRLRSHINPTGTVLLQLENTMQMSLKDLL
Sequence of RecQ-like DNA helicase BLM (Homo sapiens) (P54132 whole entry, looked up): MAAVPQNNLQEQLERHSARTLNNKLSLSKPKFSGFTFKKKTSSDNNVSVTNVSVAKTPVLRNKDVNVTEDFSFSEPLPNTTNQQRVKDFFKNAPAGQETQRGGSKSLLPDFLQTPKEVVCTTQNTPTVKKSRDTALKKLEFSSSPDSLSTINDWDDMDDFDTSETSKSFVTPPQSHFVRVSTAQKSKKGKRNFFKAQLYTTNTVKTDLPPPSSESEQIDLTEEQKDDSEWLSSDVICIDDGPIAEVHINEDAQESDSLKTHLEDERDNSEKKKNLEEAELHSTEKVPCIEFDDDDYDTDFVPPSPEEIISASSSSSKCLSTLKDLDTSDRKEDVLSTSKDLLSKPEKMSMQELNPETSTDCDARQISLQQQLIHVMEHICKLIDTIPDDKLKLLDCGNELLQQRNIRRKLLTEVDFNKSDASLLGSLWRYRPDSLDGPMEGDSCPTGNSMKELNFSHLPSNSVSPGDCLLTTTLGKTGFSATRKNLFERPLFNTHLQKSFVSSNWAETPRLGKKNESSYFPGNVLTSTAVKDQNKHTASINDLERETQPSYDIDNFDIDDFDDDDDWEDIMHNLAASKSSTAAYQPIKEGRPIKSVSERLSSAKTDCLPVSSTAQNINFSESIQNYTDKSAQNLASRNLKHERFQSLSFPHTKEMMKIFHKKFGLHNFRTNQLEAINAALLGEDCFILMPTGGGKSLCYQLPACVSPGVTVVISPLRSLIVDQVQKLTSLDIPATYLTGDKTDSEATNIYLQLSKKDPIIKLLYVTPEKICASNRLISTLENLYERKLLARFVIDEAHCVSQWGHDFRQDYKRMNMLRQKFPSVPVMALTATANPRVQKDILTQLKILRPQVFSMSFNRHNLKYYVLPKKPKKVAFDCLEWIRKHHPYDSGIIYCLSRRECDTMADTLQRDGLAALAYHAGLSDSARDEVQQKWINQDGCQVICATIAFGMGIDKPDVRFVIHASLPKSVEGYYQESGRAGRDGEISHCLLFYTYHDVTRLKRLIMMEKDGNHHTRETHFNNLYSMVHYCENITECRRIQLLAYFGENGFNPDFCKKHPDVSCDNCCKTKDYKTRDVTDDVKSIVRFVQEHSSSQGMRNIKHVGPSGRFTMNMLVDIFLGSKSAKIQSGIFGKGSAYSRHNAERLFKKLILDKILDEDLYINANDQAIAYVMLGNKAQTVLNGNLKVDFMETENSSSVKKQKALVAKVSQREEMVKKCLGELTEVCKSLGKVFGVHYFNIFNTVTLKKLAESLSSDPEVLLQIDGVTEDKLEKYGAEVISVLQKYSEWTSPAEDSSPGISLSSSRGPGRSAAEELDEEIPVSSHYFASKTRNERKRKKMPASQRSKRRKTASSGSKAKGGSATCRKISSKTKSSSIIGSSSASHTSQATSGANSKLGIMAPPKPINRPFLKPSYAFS
Sequence of Cytochrome P450 1A2 (Homo sapiens) (P05177 whole entry, looked up): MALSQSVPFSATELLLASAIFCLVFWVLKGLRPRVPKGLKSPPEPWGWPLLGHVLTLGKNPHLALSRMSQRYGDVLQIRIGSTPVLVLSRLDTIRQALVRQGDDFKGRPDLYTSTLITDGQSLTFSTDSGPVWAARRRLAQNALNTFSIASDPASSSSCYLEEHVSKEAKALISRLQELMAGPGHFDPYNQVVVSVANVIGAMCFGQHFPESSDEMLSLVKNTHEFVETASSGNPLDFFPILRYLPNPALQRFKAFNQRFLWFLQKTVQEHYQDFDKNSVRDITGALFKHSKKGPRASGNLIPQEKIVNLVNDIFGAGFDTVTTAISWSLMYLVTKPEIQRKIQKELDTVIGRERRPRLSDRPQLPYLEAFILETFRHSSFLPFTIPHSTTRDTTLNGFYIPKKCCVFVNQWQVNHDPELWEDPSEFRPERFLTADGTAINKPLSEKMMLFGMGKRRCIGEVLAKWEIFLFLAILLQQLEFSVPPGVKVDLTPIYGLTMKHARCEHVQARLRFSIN
Sequence of Pyruvate kinase PKM (Homo sapiens) (P14618 whole entry, looked up): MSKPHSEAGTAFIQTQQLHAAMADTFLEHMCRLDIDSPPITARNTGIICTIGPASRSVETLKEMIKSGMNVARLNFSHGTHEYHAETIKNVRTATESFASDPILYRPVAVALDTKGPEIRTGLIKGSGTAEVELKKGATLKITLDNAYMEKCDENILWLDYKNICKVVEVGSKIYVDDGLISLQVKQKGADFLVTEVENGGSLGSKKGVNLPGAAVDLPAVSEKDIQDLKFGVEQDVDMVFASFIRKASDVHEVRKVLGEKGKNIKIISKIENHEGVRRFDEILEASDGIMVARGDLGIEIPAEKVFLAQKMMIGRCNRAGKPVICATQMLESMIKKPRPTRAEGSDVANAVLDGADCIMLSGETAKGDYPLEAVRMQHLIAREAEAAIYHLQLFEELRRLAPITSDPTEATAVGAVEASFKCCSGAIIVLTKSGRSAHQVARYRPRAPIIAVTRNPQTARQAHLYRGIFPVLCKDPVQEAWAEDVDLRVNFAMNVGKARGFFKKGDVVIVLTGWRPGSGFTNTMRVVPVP
Sequence of Guanine nucleotide-binding protein G(i) subunit alpha-1 (Homo sapiens) (P63096 whole entry, looked up): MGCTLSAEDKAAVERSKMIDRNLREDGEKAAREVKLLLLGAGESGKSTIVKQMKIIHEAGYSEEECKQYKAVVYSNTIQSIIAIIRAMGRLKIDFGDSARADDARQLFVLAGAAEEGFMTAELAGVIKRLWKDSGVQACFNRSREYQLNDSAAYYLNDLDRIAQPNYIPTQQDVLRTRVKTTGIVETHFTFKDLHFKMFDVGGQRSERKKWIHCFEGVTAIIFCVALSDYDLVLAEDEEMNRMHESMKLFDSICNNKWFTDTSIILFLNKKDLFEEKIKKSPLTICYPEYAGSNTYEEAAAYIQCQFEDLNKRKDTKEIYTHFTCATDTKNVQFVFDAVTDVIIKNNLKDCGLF
Sequence of Pyruvate kinase (Leishmania mexicana) (Q27686 2-499 E452W): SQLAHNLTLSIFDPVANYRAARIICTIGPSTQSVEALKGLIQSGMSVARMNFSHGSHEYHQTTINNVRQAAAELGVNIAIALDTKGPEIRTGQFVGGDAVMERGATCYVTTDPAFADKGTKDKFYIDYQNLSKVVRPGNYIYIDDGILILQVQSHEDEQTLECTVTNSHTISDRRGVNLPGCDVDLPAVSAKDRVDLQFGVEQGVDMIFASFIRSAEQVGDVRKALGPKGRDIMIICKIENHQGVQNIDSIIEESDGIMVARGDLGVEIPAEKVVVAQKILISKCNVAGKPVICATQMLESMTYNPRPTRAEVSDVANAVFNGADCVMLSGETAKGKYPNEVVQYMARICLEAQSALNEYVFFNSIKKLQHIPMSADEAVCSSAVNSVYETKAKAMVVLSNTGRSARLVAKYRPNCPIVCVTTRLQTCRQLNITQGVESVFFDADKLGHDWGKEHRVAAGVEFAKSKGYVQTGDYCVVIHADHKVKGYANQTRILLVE
Sequence of Glucocorticoid receptor (Homo sapiens) (P04150 whole entry, looked up, the tested form may be a part): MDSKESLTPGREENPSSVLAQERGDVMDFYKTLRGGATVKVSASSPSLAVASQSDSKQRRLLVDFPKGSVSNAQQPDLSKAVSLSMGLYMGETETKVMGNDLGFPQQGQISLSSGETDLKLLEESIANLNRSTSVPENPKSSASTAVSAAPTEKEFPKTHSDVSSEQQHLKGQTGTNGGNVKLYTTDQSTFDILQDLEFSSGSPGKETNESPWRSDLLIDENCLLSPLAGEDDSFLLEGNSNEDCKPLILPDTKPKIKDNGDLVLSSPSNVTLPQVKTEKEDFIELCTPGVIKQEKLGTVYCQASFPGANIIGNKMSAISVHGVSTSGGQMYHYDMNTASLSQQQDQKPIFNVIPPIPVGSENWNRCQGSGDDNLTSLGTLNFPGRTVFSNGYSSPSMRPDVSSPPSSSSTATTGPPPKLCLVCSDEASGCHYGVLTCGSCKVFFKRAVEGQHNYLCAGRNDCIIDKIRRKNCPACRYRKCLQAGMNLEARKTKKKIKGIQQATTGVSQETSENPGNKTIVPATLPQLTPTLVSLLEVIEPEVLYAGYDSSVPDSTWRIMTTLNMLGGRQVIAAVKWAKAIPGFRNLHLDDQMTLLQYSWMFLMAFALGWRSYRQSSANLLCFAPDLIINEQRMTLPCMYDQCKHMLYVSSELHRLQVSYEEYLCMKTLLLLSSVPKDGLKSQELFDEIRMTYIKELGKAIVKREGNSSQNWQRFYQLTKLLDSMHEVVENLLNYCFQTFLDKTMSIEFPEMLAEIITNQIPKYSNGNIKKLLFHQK

O=[N+]([O-])c1ccc(CSc2ncnc3c2ncn3[C@@H]2O[C@H](CO)[C@H](O)[C@H]2O)cc1
Potency [1]: inactive | Potency [2]: inactive | outcome [3]: inactive

NCCCCNS(=O)(=O)c1cccc2c(Cl)cccc12
Potency [4]: 15.8 µM (active) | activity, negative = inhibition [5]: 3.48% [at 38 µM] | Potency [6]: > 46 µM | outcome [7]: inactive | Potency [8]: inactive | outcome [9]: inactive | outcome [10]: inactive | Potency [11]: 8.91 µM (active) | Potency [1]: 10 µM (active) | Potency [2]: 10 µM (active) | Potency [12]: 11.2 µM (active) | Potency [13]: 12.6 µM (active) | Potency [14]: inactive

Nc1ncnc2c1ncn2[C@@H]1O[C@H](CO)[C@H](O)[C@H]1O
Potency [11]: inactive | Potency [1]: inactive | Potency [2]: inactive | Potency [13]: inactive | Potency [14]: inactive | outcome [3]: inactive

CC(=O)NCCc1ccc(O)c(O)c1
Potency [4]: inactive | activity, negative = inhibition [5]: 5.1% [at 38 µM] | Potency [6]: > 46 µM | outcome [7]: inactive | Potency [8]: inactive | outcome [9]: inactive | outcome [10]: inactive | outcome [3]: inactive

C[C@H](Cc1ccccc1)Nc1ncnc2c1ncn2[C@@H]1O[C@H](CO)[C@H](O)[C@H]1O
Potency [11]: inactive | Potency [1]: inactive | Potency [2]: inactive | Potency [13]: inactive | Potency [14]: inactive | outcome [3]: inactive

CNc1ncnc2c1ncn2[C@@H]1O[C@H](CO)[C@H](O)[C@H]1O
Potency [11]: inactive | Potency [1]: inactive | Potency [2]: inactive | Potency [12]: inactive | Potency [13]: inactive

CN(C)C1C(=O)C(C(N)=O)=C(O)[C@@]2(O)C(=O)C3=C(O)c4c(O)ccc(Cl)c4[C@@H](O)C3C[C@@H]12 (stereo partly drawn)
Potency [12]: 0.891 µM (active)

COC(=O)c1c(-c2cc(OC)c(OC)c(OC)c2)c2ccc(OCc3ccccn3)cc2c(=O)n1-c1ccc(N)cc1
Potency [4]: inactive | activity, negative = inhibition [5]: -8.64% [at 38 µM] | Potency [6]: > 46 µM | outcome [7]: inactive | Potency [8]: inactive | outcome [9]: inactive | outcome [10]: inactive | Potency [11]: 0.891 µM (active) | Potency [1]: 2.82 µM (active) | Potency [2]: 7.08 µM (active) | Potency [12]: 2.24 µM (active) | Potency [13]: 2.82 µM (active)

CSc1nc(N)c2ncn([C@@H]3O[C@H](COP(=O)(O)OP(=O)(O)OP(=O)(O)O)[C@H](O)[C@H]3O)c2n1
Potency [1]: 12.6 µM (active) | Potency [2]: 12.6 µM (active) | Potency [12]: 12.6 µM (active)

CCSC(N)=Nc1ccc(C(F)(F)F)cc1
Potency [4]: 2.51 µM (active) | activity, negative = inhibition [5]: 13.4% [at 38 µM] | Potency [6]: > 46 µM | outcome [7]: inactive | outcome [9]: inactive | outcome [10]: inactive | Potency [11]: inactive | Potency [2]: inactive | Potency [13]: inactive | outcome [3]: inactive

COc1ccc(CCNC[C@@H](O)c2ccc(O)cc2)cc1OC
Potency [11]: inactive | Potency [1]: inactive | Potency [2]: inactive | Potency [13]: inactive | Potency [14]: inactive | activity, negative = inhibition ([15]; parasite line A): 10.4% | activity, negative = inhibition ([15]; parasite line B): 8.86%

CNC(=O)[C@H]1O[C@@H](n2cnc3c(NCc4ccc(N)cc4)ncnc32)[C@H](O)[C@H]1O
Potency [1]: inactive | Potency [2]: inactive | Potency [13]: inactive

NC(=S)NCCCC(N)C(=O)O (stereo not drawn)
Potency [11]: inactive | Potency [2]: inactive | Potency [12]: inactive | Potency [13]: inactive

CN1C[C@H](C(=O)N[C@]2(C)O[C@@]3(O)C4CCCN4C(=O)[C@H](Cc4ccccc4)N3C2=O)C[C@@H]2c3cccc4[nH]cc(c34)C[C@H]21 (stereo partly drawn)
Potency ([15]; parasite line A): 8.91 µM (active) | Potency ([15]; parasite line B): 4.47 µM (active)

CCCCC#Cc1nc(N)c2ncn([C@@H]3O[C@H](C(=O)NCC)[C@@H](O)[C@H]3O)c2n1
Potency [11]: 7.94 µM (active) | Potency [12]: 11.2 µM (active) | Potency [13]: 11.2 µM (active) | Potency [14]: inactive

NC(=S)c1ccc[n+]([C@@H]2O[C@@H](COP(=O)([O-])OP(=O)(O)OC[C@H]3O[C@@H](n4cnc5c(N)ncnc54)[C@H](OP(=O)(O)O)[C@H]3O)C(O)C2O)c1 (stereo partly drawn)
Potency [11]: inactive | Potency [1]: inactive | Potency [2]: inactive | Potency [12]: inactive | Potency [13]: inactive

CCCCCCCCCCCCCCC/C=C/[C@@H](O)[C@H](NC(=O)CCCCCCCCCCCCC)OC (tested in a mixture with another compound)
Potency [11]: inactive | Potency [1]: inactive | Potency [2]: inactive | Potency [12]: inactive | Potency [13]: inactive

OC[C@H]1O[C@@H](n2cnc3c(N[C@H]4CC5CCC4C5)ncnc32)[C@H](O)[C@@H]1O (stereo partly drawn)
Potency [11]: inactive | Potency [1]: inactive | Potency [2]: inactive | Potency [13]: inactive

C[C@H]1CC2[C@@H]3CCC4=CC(=O)C=C[C@]4(C)[C@@]3(Cl)[C@@H](O)C[C@]2(C)[C@@]1(O)C(=O)CO (stereo partly drawn)
Potency [2]: inactive

CN1CCc2cc(Cl)c(O)cc2C(c2ccccc2)C1 (stereo not drawn)
Potency [11]: 7.94 µM (active) | Potency [1]: 11.2 µM (active) | Potency [2]: 12.6 µM (active) | Potency [12]: 4.47 µM (active) | Potency [13]: 12.6 µM (active) | Potency [14]: inactive
